Where a name gives a salt, the structure may show the parent alone. ± gives the standard deviation of the averaged measurements. In all, about 2,600 compounds were measured (“total cell number (DAPI+ nuclei) relative to DMSO vehicle control”: median about -1.4, lowest 2% from about -23 on). For the sample, the lowest values were picked, then their nearest neighbours and some compounds at random.
system: jimpy (Plp1 jimpy) mouse iPSC-derived oligodendrocyte progenitor cells; assay: total cell number (DAPI+ nuclei) relative to DMSO vehicle control (SDs above negative control mean); higher = more surviving cells; details: 10 µM; 3 days

Question: Which total cell number does the source give for `CNC(=O)CN1CCC(Oc2cc3c(Nc4cccc(Cl)c4F)ncnc3cc2OC)CC1` [AZD8931 (Sapitinib)] here?
Answer: -10.1

Question: How did the total cell number turn out when `CN1CCN(CCOc2cc(OC3CCOCC3)c3c(Nc4c(Cl)ccc5c4OCO5)ncnc3c2)CC1` [Saracatinib (AZD0530)] was run?
Answer: -22.8

Question: How did the total cell number turn out when `Cc1ccc(Sc2cncc3sc(C(N)=O)cc23)cc1` was run?
Answer: 0.0291

Question: How did the total cell number turn out when `O=C(Nc1ccccc1)N1CCN(c2nc(-c3ccccc3)ns2)CC1` was run?
Answer: 0.543

Question: For `CC(C)C[C@H](C(=O)O)c1cc(-c2ccc(C(F)(F)F)cc2)cc(-c2ccc(C(F)(F)F)cc2)c1`, which total cell number is on record?
Answer: 10.7

Question: `COc1ccccc1CN[C@H]1CCCN[C@H]1c1ccccc1` was tested. Which total cell number did it give?
Answer: -1.93

Question: For `CCCCCCCCCCCCCCCCn1cc[n+](Cc2ccccc2)c1C`, which total cell number is on record?
Answer: -16.7

Question: `CCCCCN(CCCOC)C(=O)C(CCC(=O)O)NC(=O)c1ccc(Cl)c(Cl)c1` (centres undefined) [Loxiglumide] was tested. Which total cell number did it give?
Answer: -0.322

Question: With `COc1cc(OC2CCN(C)CC2)ccc1Nc1ncc2c(n1)n(C1CCCC1)c(=O)n2C` as the compound, how does the total cell number read?
Answer: -7.07

Question: Which total cell number does the source give for `CC[C@@H]1C(=O)N(C)c2cnc(Nc3ccc(C(=O)NC4CCN(C)CC4)cc3OC)nc2N1C1CCCC1` here?
Answer: -26.1

Question: Which total cell number does the source give for `CC[C@@H]1C(=O)N(C)c2cnc(Nc3ccc(C(=O)N[C@H]4CC[C@H](N5CCN(CC6CC6)CC5)CC4)cc3OC)nc2N1C(C)C` [Volasertib (BI 6727)] here?
Answer: -14.6

Question: Which total cell number does the source give for `CN1C2=CC(=O)/C(=N\NC(N)=O)C=C2CC1S(=O)(=O)O` (centres undefined) [Carbazochrome sodium sulfonate (AC-17)] here?
Answer: -0.411

Question: Which total cell number does the source give for `CC1=C(C(=O)OC(C)C)C(c2cccc([N+](=O)[O-])c2)C(C(=O)OC2CN(C(c3ccccc3)c3ccccc3)C2)=C(N)N1` (centres undefined) [Azelnidipine] here?
Answer: -12.3

Question: For `CNCc1cc(-c2ccccc2F)n(S(=O)(=O)c2cccnc2)c1`, which total cell number is on record?
Answer: -1.01

Question: How did the total cell number turn out when `CNC(=O)c1cc(Oc2ccc(NC(=O)Nc3ccc(Cl)c(C(F)(F)F)c3)c(F)c2)ccn1` [Regorafenib (BAY 73-4506)] was run?
Answer: 0.684

Question: For `CCC(=O)Nc1cccc(Oc2nc(Nc3ccc(N4CCN(C)CC4)cc3OC)ncc2Cl)c1`, which total cell number is on record?
Answer: -15.2

Question: For `C=CCn1c(=O)c2cnc(Nc3ccc(N4CCN(C)CC4)cc3)nc2n1-c1cccc(C(C)(C)O)n1`, which total cell number is on record?
Answer: -14.6

Question: How did the total cell number turn out when `C=CC(=O)Nc1cccc(Oc2nc(Nc3ccc(N4CCN(C)CC4)cc3OC)ncc2Cl)c1` was run?
Answer: -24.9

Question: `C=CC(=O)Nc1cccc(Oc2nc(Nc3ccc(N4CCN(C)CC4)cc3)ncc2Cl)c1` was tested. Which total cell number did it give?
Answer: -26.9

Question: For `Cc1cnc(Nc2ccc(N3CCN(C)CC3)cc2)nc1Nc1cccc(S(=O)(=O)NC(C)(C)C)c1`, which total cell number is on record?
Answer: -12.1

Question: With `C=CC(=O)Nc1cccc(Nc2nc(Nc3ccc(Oc4ccnc(C(=O)NC)c4)cc3)ncc2F)c1` as the compound, how does the total cell number read?
Answer: -15

Question: Which total cell number does the source give for `C=CC(=O)Nc1cccc(Nc2nc(Nc3ccc(N4CCN(C(C)=O)CC4)cc3OC)ncc2C(F)(F)F)c1` here?
Answer: -15.5

Question: Which total cell number does the source give for `COc1cc(N2CCC(N3CCN(C)CC3)CC2)ccc1Nc1ncc(Cl)c(Nc2ccccc2S(=O)(=O)C(C)C)n1` here?
Answer: -27.1

Question: How did the total cell number turn out when `Cn1c(=O)c(-c2c(Cl)cccc2Cl)cc2cnc(Nc3ccc(N4CCOCC4)cc3)nc21` was run?
Answer: -9.85

Question: For `Cc1cc(Nc2ncc(Cl)c(Nc3ccccc3S(=O)(=O)C(C)C)n2)c(OC(C)C)cc1C1CCNCC1`, which total cell number is on record?
Answer: -16.3

Question: How did the total cell number turn out when `CNC(=O)c1ccccc1Nc1nc(Nc2ccc(N3CCOCC3)cc2OC)ncc1Cl` was run?
Answer: -12.2

Question: For `C=CC(=O)Nc1cccc(Sc2nc(Nc3ccc(N4CCN(C)CC4)cc3)ncc2Cl)c1`, which total cell number is on record?
Answer: -26.9

Question: Which total cell number does the source give for `CC(C)(CO)Cc1cc(C(C)(C)C)c(O)c(C(C)(C)C)c1` here?
Answer: 1.01

Question: How did the total cell number turn out when `COC(=O)C1=C(C)NC(C)=C(C(=O)OC(C)(C)CN(C)CCC(c2ccccc2)c2ccccc2)C1c1cccc([N+](=O)[O-])c1` (centres undefined) [Lercanidipine hydrochloride hemihydrate] was run?
Answer: -8.91

Question: For `CC(C)(NS(=O)(=O)c1ccc(Oc2ccc(F)cc2)cc1)C(=O)NO`, which total cell number is on record?
Answer: -2.86

Question: With `CC(N)(Cc1ccc(O)c(O)c1)C(=O)O` (racemic) [(±)-3-(3,4-dihydroxyphenyl)-2-methyl-DL-alanine] as the compound, how does the total cell number read?
Answer: -2.34

Question: `N=C(N)SCCN` [2-(2-Aminoethyl)isothiourea dihydrobromide] was tested. Which total cell number did it give?
Answer: -2.29

Question: Which total cell number does the source give for `O=C(Nc1c[nH]nc1-c1nc2ccc(CN3CCOCC3)cc2[nH]1)NC1CC1` here?
Answer: -22.6

Question: With `O=C(NC1CCOCC1)c1ccc(-c2cc(-c3c[nH]nc3-c3ccccn3)ccn2)cc1` as the compound, how does the total cell number read?
Answer: -0.803

Question: How did the total cell number turn out when `CCCCNc1ncc(-c2ccc(CN3CCOCC3)cn2)c(NC2CCC(O)CC2)n1` (centres undefined) was run?
Answer: -8.26

Question: With `O=C(O)Cn1nnc(-c2cc(N3CCC(Oc4cc(F)ccc4Br)CC3)no2)n1` as the compound, how does the total cell number read?
Answer: 3.6

Question: `CC(C)N(CCCNC(=O)Nc1ccc(C(C)(C)C)cc1)C[C@H]1O[C@@H](n2cc(Br)c3c(N)ncnc32)[C@H](O)[C@@H]1O` was tested. Which total cell number did it give?
Answer: -7.77

Question: How did the total cell number turn out when `CN(C)Cc1cccc(N/C(=C2\C(=O)Nc3cc(C(N)=O)ccc32)c2ccccc2)c1` was run?
Answer: -14.3

Question: Which total cell number does the source give for `CCS(=O)(=O)Nc1ccc2c(c1)/C(=C(/Nc1ccc(CN3CCCCC3)cc1)c1ccccc1)C(=O)N2` [Hesperadin] here?
Answer: -17.7

Question: For `COC(=O)c1ccc2c(c1)NC(=O)/C2=C(\Nc1ccc(N(C)C(=O)CN2CCN(C)CC2)cc1)c1ccccc1` [Nintedanib (BIBF 1120)], which total cell number is on record?
Answer: -23

Question: How did the total cell number turn out when `C[C@@H]1O[C@@H](OC[C@H]2O[C@@H](Oc3c(-c4ccc(O)c(O)c4)oc4cc(O)cc(O)c4c3=O)[C@H](O)[C@@H](O)[C@@H]2O)[C@H](O)[C@H](O)[C@H]1O` [Rutin] was run?
Answer: -0.749

Question: Which total cell number does the source give for `CCCNS(=O)(=O)Nc1ncnc(OCCOc2ncc(Br)cn2)c1-c1ccc(Br)cc1` [Macitentan] here?
Answer: -0.584

Question: Which total cell number does the source give for `CC(C)C[C@H](NC(=O)[C@H](Cc1ccccc1)NC(=O)c1cnccn1)B(O)O` [Bortezomib (PS-341)] here?
Answer: -20.2

Question: How did the total cell number turn out when `CC(C)C[C@H](NC(=O)[C@@H](NC(=O)c1cccc(-c2ccccc2)n1)[C@@H](C)O)B(O)O` was run?
Answer: -22.6

Question: For `CC(C)[C@H](NC(=O)c1ccc2ccccc2n1)C(=O)N[C@@H](CC(=O)O)C(=O)COc1c(F)cccc1F`, which total cell number is on record?
Answer: 15.6

Question: Which total cell number does the source give for `C=CC(N)CCC(=O)O` (racemic) [(±)-gamma-Vinyl GABA] here?
Answer: -0.562

Question: How did the total cell number turn out when `COc1ccc(C2CC(=O)c3c(O)cc(OC4OC(COC5OC(C)C(O)C(O)C5O)C(O)C(O)C4O)cc3O2)cc1OC` (centres undefined) [Methyl-Hesperidin] was run?
Answer: -1.13

Question: With `NCC(O)c1ccc(O)c(O)c1` (racemic) [(±)-Norepinephrine (+)bitartrate] as the compound, how does the total cell number read?
Answer: 0.169

Question: With `COc1cccc(C(=O)NCCN2CCN(c3ccc(Cl)cc3)CC2)c1` as the compound, how does the total cell number read?
Answer: -2.1

Question: For `Cc1nc(Nc2ncc(C(=O)Nc3c(C)cccc3Cl)s2)cc(N2CCN(CCO)CC2)n1` [Dasatinib], which total cell number is on record?
Answer: -22.6

Question: How did the total cell number turn out when `CNC(=O)c1ccc2cc([C@@]3(O)CCn4cncc43)ccc2c1` [TAK-700 (Orteronel)] was run?
Answer: 0.9

Question: For `CC1(C)S[C@@H]2[C@H](NC(=O)C(C(=O)O)c3ccccc3)C(=O)N2[C@H]1C(=O)O` (some centres undefined) [Carbenicillin disodium], which total cell number is on record?
Answer: 0.323

Question: For `Cc1nc(N)sc1-c1ccnc(Nc2ccc(N3CCOCC3)cc2)n1`, which total cell number is on record?
Answer: -22.6

Question: How did the total cell number turn out when `N#CCNC(=O)c1ccc(-c2ccnc(Nc3ccc(N4CCOCC4)cc3)n2)cc1` was run?
Answer: -12.5

Question: How did the total cell number turn out when `O=C(Nc1ccc(-c2ccnc(Nc3ccc(N4CCOCC4)cc3)n2)cc1)C1CCCN1` (centres undefined) was run?
Answer: -12.4

Question: With `CC(C)OC(=O)C(C(=O)OC(C)C)=C1SC=CS1` [Malotilate] as the compound, how does the total cell number read?
Answer: 7.42

Question: How did the total cell number turn out when `COc1ccc(C2(CNC(=O)c3ccc(NC(=O)c4ccco4)cc3)CCOCC2)cc1` was run?
Answer: -6.22

Question: `CO[C@@H](C(=O)N1Cc2[nH]nc(NC(=O)c3ccc(N4CCN(C)CC4)cc3)c2C1)c1ccccc1` was tested. Which total cell number did it give?
Answer: -24.2

Question: With `CCc1cccc(CC)c1NC(=O)N1Cc2[nH]nc(NC(=O)c3ccc(N4CCN(C)CC4)cc3)c2C1` as the compound, how does the total cell number read?
Answer: -17.5

Question: Which total cell number does the source give for `COc1cc2c(Oc3ccc4[nH]c(C)cc4c3F)ncnc2cc1OCCCN1CCCC1` [Cediranib (AZD2171)] here?
Answer: -26.9

Question: For `Cc1cc2c(F)c(Oc3ncnn4cc(OC[C@@H](C)OC(=O)[C@H](C)N)c(C)c34)ccc2[nH]1`, which total cell number is on record?
Answer: -4.11

Question: `Cc1cc2c(F)c(Oc3ncnn4cc(OC[C@@H](C)O)c(C)c34)ccc2[nH]1` was tested. Which total cell number did it give?
Answer: -1.9

Question: With `CN(C)C(=O)[C@H](O)[C@H](Cc1ccccc1)NC(=O)c1cc2cc(Cl)ccc2[nH]1` as the compound, how does the total cell number read?
Answer: 0.79 ± 0.2

Question: For `CCCC(CCC)C(=O)O[C@H]1C[C@H]2CC[C@@H](C1)[N+]2(C)C` [Anisotropine methyl bromide], which total cell number is on record?
Answer: 12.1

Question: With `CS(=O)(=O)N1CCN(Cc2cc3nc(-c4cccc5[nH]ncc45)nc(N4CCOCC4)c3s2)CC1` as the compound, how does the total cell number read?
Answer: -23.7

Question: `Cc1c(CN2CCN(C(=O)[C@H](C)O)CC2)sc2c(N3CCOCC3)nc(-c3cnc(N)nc3)nc12` was tested. Which total cell number did it give?
Answer: -11.4

Question: `COc1ccc(-c2nc(N3CCOCC3)c3sc(CN(C)c4ncc(C(=O)NO)cn4)cc3n2)cn1` was tested. Which total cell number did it give?
Answer: -10.4

Question: How did the total cell number turn out when `O=c1cc(-c2ccccc2)oc2cc(O)c(O)c(O)c12` [Baicalein] was run?
Answer: -6.52

Question: Which total cell number does the source give for `CCCCOc1ccc(C(=O)Nc2ccc(F)cc2F)cc1` here?
Answer: 1.72

Question: How did the total cell number turn out when `CCCCCCCCCCCC1=C(O)C(=O)C=C(O)C1=O` [Embelin] was run?
Answer: 1

Question: How did the total cell number turn out when `COc1cc(Nc2ncc3c(n2)-c2ccc(Cl)cc2C(c2c(F)cccc2OC)=NC3)ccc1C(=O)O` [Alisertib (MLN8237)] was run?
Answer: -12.8

Question: With `NS(=O)(=O)c1ccc(-n2nc(C(F)(F)F)cc2-c2ccc(Cl)cc2)cc1` as the compound, how does the total cell number read?
Answer: 0.298

Question: With `NCC(=O)Nc1ccc(-n2nc(C(F)(F)F)cc2-c2ccc3c(ccc4ccccc43)c2)cc1` as the compound, how does the total cell number read?
Answer: -26.5

Question: Which total cell number does the source give for `Cc1ccc(-c2cc(C(F)(F)F)nn2-c2ccc(S(N)(=O)=O)cc2)cc1` [Celecoxib] here?
Answer: 0.578 ± 0.53

Question: For `CCCCc1nc2cc(/C=C/C(=O)NO)ccc2n1CCN(CC)CC` [Pracinostat (SB939)], which total cell number is on record?
Answer: -12.2

Question: For `CCN(CC)CCNC(=O)c1c(C)[nH]c(/C=C2\C(=O)Nc3ccc(F)cc32)c1C` [Sunitinib Malate], which total cell number is on record?
Answer: -26.5

Question: With `Cc1[nH]c(/C=C2\C(=O)Nc3ccccc32)c(C)c1CCC(=O)O` [TSU-68 (SU6668, Orantinib)] as the compound, how does the total cell number read?
Answer: -0.233

Question: How did the total cell number turn out when `CCN(CC)CCNC(=O)c1c(C)[nH]c(/C=C2\C(=O)Nc3ccc(F)cc32)c1C` [Sunitinib malate] was run?
Answer: -11.2

Question: Which total cell number does the source give for `CCN(CC)CCNC(=O)c1cc(S(C)(=O)=O)ccc1OC` [Tiapride hydrochloride] here?
Answer: -1.15
